{"source": "paper PMC5540273", "about": "(PLoS ONE, 2017);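 further: KINOMEscan kinase panel screen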", "details_in_all_cases": "concentration: 1 μM, replicates: in singlicate; n = 1", "key": {"[1]": {"system": "PAK1"}, "[2]": {"system": "PAK2"}, "[3]": {"system": "PAK3"}, "[4]": {"system": "PAK4"}, "[5]": {"system": "PAK6"}, "[6]": {"system": "PAK7"}, "[7]": {"system": "T1, PCTK1", "T1 construct": "gene CDK16"}, "[8]": {"system": "T2, PCTK2", "T2 construct": "gene CDK17"}, "[9]": {"system": "T3, PCTK3", "T3 construct": "gene CDK18"}, "[10]": {"system": "PDGFRA"}}, "data": [{"smiles": "NC(=O)c1sc(-n2cnc3ccccc32)cc1OCc1ccccc1F", "note": "[GSK1024306]", "values": [{"measurement": "%Inh", "setting": "[1]", "result": 14, "unit": "%"}, {"measurement": "%Inh", "setting": "[2]", "result": 16, "unit": "%"}, {"measurement": "%Inh", "setting": "[3]", "result": 0, "unit": "%"}, {"measurement": "%Inh", "setting": "[4]", "result": 0, "unit": "%"}, {"measurement": "%Inh", "setting": "[5]", "result": 0, "unit": "%"}, {"measurement": "%Inh", "setting": "[6]", "result": 4, "unit": "%"}, {"measurement": "%Inh", "setting": "[7]", "result": 0, "unit": "%"}, {"measurement": "%Inh", "setting": "[8]", "result": 0, "unit": "%"}, {"measurement": "%Inh", "setting": "[9]", "result": 1, "unit": "%"}, {"measurement": "%Inh", "setting": "[10]", "result": 0, "unit": "%"}]}, {"smiles": "COc1cc2c(Nc3cccc(NC(=O)c4ccccc4)c3)ncnc2cc1OCCCN1CCOCC1", "note": "[GSK223810]", "values": [{"measurement": "%Inh", "setting": "[1]", "result": 4, "unit": "%"}, {"measurement": "%Inh", "setting": "[2]", "result": 0, "unit": "%"}, {"measurement": "%Inh", "setting": "[3]", "result": 5, "unit": "%"}, {"measurement": "%Inh", "setting": "[4]", "result": 0, "unit": "%"}, {"measurement": "%Inh", "setting": "[5]", "result": 0, "unit": "%"}, {"measurement": "%Inh", "setting": "[6]", "result": 0, "unit": "%"}, {"measurement": "%Inh", "setting": "[7]", "result": 0, "unit": "%"}, {"measurement": "%Inh", "setting": "[8]", "result": 0, "unit": "%"}, {"measurement": "%Inh", "setting": "[9]", "result": 22, "unit": "%"}, {"measurement": "%Inh", "setting": "[10]", "result": 63, "unit": "%"}]}, {"smiles": "CCC(CC)(CC)n1cnc2c(N)ncnc21", "note": "[SKF-97620]", "values": [{"measurement": "%Inh", "setting": "[1]", "result": 10, "unit": "%"}, {"measurement": "%Inh", "setting": "[2]", "result": 51, "unit": "%"}, {"measurement": "%Inh", "setting": "[3]", "result": 14, "unit": "%"}, {"measurement": "%Inh", "setting": "[4]", "result": 0, "unit": "%"}, {"measurement": "%Inh", "setting": "[5]", "result": 0, "unit": "%"}, {"measurement": "%Inh", "setting": "[6]", "result": 10, "unit": "%"}, {"measurement": "%Inh", "setting": "[7]", "result": 2, "unit": "%"}, {"measurement": "%Inh", "setting": "[8]", "result": 0, "unit": "%"}, {"measurement": "%Inh", "setting": "[9]", "result": 0, "unit": "%"}, {"measurement": "%Inh", "setting": "[10]", "result": 24, "unit": "%"}]}, {"smiles": "CNc1nccc(-c2c(-c3ccc(F)cc3)ncn2C2CCN(C)CC2)n1", "note": "[SB-222903]", "values": [{"measurement": "%Inh", "setting": "[1]", "result": 0, "unit": "%"}, {"measurement": "%Inh", "setting": "[2]", "result": 13, "unit": "%"}, {"measurement": "%Inh", "setting": "[3]", "result": 0, "unit": "%"}, {"measurement": "%Inh", "setting": "[4]", "result": 0, "unit": "%"}, {"measurement": "%Inh", "setting": "[5]", "result": 0, "unit": "%"}, {"measurement": "%Inh", "setting": "[6]", "result": 0, "unit": "%"}, {"measurement": "%Inh", "setting": "[7]", "result": 0, "unit": "%"}, {"measurement": "%Inh", "setting": "[8]", "result": 0, "unit": "%"}, {"measurement": "%Inh", "setting": "[9]", "result": 0, "unit": "%"}, {"measurement": "%Inh", "setting": "[10]", "result": 0, "unit": "%"}]}, {"smiles": "Nc1nccc2scc(-c3ccc4c(c3)CCN4C(=O)Cc3cc(F)ccc3F)c12", "note": "[GSK2587663]", "values": [{"measurement": "%Inh", "setting": "[1]", "result": 1, "unit": "%"}, {"measurement": "%Inh", "setting": "[2]", "result": 0, "unit": "%"}, {"measurement": "%Inh", "setting": "[3]", "result": 19, "unit": "%"}, {"measurement": "%Inh", "setting": "[4]", "result": 0, "unit": "%"}, {"measurement": "%Inh", "setting": "[5]", "result": 0, "unit": "%"}, {"measurement": "%Inh", "setting": "[6]", "result": 0, "unit": "%"}, {"measurement": "%Inh", "setting": "[7]", "result": 0, "unit": "%"}, {"measurement": "%Inh", "setting": "[8]", "result": 0, "unit": "%"}, {"measurement": "%Inh", "setting": "[9]", "result": 20, "unit": "%"}, {"measurement": "%Inh", "setting": "[10]", "result": 0, "unit": "%"}]}, {"smiles": "O=C(c1ccc(-c2cc(-c3c[nH]nc3-c3ccccn3)ccn2)cc1)N1CCCC1", "note": "[GW792479]", "values": [{"measurement": "%Inh", "setting": "[1]", "result": 8, "unit": "%"}, {"measurement": "%Inh", "setting": "[2]", "result": 0, "unit": "%"}, {"measurement": "%Inh", "setting": "[3]", "result": 0, "unit": "%"}, {"measurement": "%Inh", "setting": "[4]", "result": 16, "unit": "%"}, {"measurement": "%Inh", "setting": "[5]", "result": 9, "unit": "%"}, {"measurement": "%Inh", "setting": "[6]", "result": 0, "unit": "%"}, {"measurement": "%Inh", "setting": "[7]", "result": 0, "unit": "%"}, {"measurement": "%Inh", "setting": "[8]", "result": 0, "unit": "%"}, {"measurement": "%Inh", "setting": "[9]", "result": 3, "unit": "%"}, {"measurement": "%Inh", "setting": "[10]", "result": 0, "unit": "%"}]}, {"smiles": "Cc1ccc(C)c(NC(=O)NCCNc2ccnc(Nc3ccc(F)cc3)n2)c1", "note": "[GSK1379878]", "values": [{"measurement": "%Inh", "setting": "[1]", "result": 0, "unit": "%"}, {"measurement": "%Inh", "setting": "[2]", "result": 0, "unit": "%"}, {"measurement": "%Inh", "setting": "[3]", "result": 0, "unit": "%"}, {"measurement": "%Inh", "setting": "[4]", "result": 0, "unit": "%"}, {"measurement": "%Inh", "setting": "[5]", "result": 100, "unit": "%"}, {"measurement": "%Inh", "setting": "[6]", "result": 0, "unit": "%"}, {"measurement": "%Inh", "setting": "[7]", "result": 0, "unit": "%"}, {"measurement": "%Inh", "setting": "[8]", "result": 0, "unit": "%"}, {"measurement": "%Inh", "setting": "[9]", "result": 0, "unit": "%"}, {"measurement": "%Inh", "setting": "[10]", "result": 0, "unit": "%"}]}, {"smiles": "COc1ccc(NC(=O)c2ccc(-c3cc(-c4nnc(C)o4)ccc3C)cc2)cc1", "note": "[GW595885]", "values": [{"measurement": "%Inh", "setting": "[1]", "result": 0, "unit": "%"}, {"measurement": "%Inh", "setting": "[2]", "result": 0, "unit": "%"}, {"measurement": "%Inh", "setting": "[3]", "result": 0, "unit": "%"}, {"measurement": "%Inh", "setting": "[4]", "result": 0, "unit": "%"}, {"measurement": "%Inh", "setting": "[5]", "result": 0, "unit": "%"}, {"measurement": "%Inh", "setting": "[6]", "result": 0, "unit": "%"}, {"measurement": "%Inh", "setting": "[7]", "result": 6, "unit": "%"}, {"measurement": "%Inh", "setting": "[8]", "result": 0, "unit": "%"}, {"measurement": "%Inh", "setting": "[9]", "result": 24, "unit": "%"}, {"measurement": "%Inh", "setting": "[10]", "result": 0, "unit": "%"}]}, {"smiles": "CCCc1ccc(S(=O)(=O)NC2CCN(c3ccnc(Nc4ccc(OC)cc4)n3)C2)cc1", "note": "(stereo not drawn) [GSK1379737]", "values": [{"measurement": "%Inh", "setting": "[1]", "result": 11, "unit": "%"}, {"measurement": "%Inh", "setting": "[2]", "result": 9, "unit": "%"}, {"measurement": "%Inh", "setting": "[3]", "result": 100, "unit": "%"}, {"measurement": "%Inh", "setting": "[4]", "result": 0, "unit": "%"}, {"measurement": "%Inh", "setting": "[5]", "result": 0, "unit": "%"}, {"measurement": "%Inh", "setting": "[6]", "result": 0, "unit": "%"}, {"measurement": "%Inh", "setting": "[7]", "result": 0, "unit": "%"}, {"measurement": "%Inh", "setting": "[8]", "result": 0, "unit": "%"}, {"measurement": "%Inh", "setting": "[9]", "result": 0, "unit": "%"}, {"measurement": "%Inh", "setting": "[10]", "result": 0, "unit": "%"}]}]}
